Experimental data: PubChem BioAssay (Tox21)
Inconclusive results are not listed. Activity calls are given as the source filed them. Calls follow the shape of the dose curve; as a rule, active = well fitted activation curve with a large enough effect in the repeat runs; inconclusive = weak or mixed curves; inactive = flat fitted curve, though single readings scatter.

Experiment: A CellTox Green Cytotoxicity Assay to monitor cytotoxicity in HepG2 cells - 24 hour (AID 1224878); also: nearly all actives have a fitted effect of over 45% in size
Details: CellTox Green fluorescence; series mostly up to 76.8 µM; cytotoxicity: at the top concentration
From the text: National Center for Advancing Translational Sciences [NCATS]
NIH Chemical Genomics Center [NCGC]
U.S. Environmental Protection Agency [EPA]
National Institutes of Environmental Health Sciences [NIEHS]
National Toxicology Program [NTP]
Cell-based models are critical for drug discovery. Determining the natural cytotoxic effects resulting from test compounds is an essential research activity. A CellTox Green Cytotoxicity Assay to monitor cytotoxicity in real time of continues cell culture during 40 hours of the compound treatment was used to screen Tox21 10K library compounds in HepG2 cells. CellTox Green Cytotoxicity Assay is a nonlytic, homogeneous, biofluorescent method to measure cytotoxicity in cell culture after experimental manipulation. The assay system uses a proprietary asymmetric cyanine dye that is excluded from viable cells but preferentially stains the dead cell's DNA. […] Viable cells produce no appreciable increases in fluorescence. Therefore, the fluorescence signal produced by the binding interaction with dead cell DNA is proportional to cytotoxicity.
The mixture of HepG2 cell suspension and reagents were dispensed at 600cells/6 ul/well in 1536-well tissue culture treated black solid bottom plates using a Multidrop dispenser. After the assay plates were incubated at a 37 C/5% CO2 incubator for 5 hours, 23 nL of compounds dissolved in DMSO, positive and negative controls was transferred to the assay plate by a pintool work station. The plates were incubated at 37 C for 40 hours. The fluorescence intensity were measured at 0h, 8h, 16h, 24h, 32h and 40h time points using ViewLux plate reader during compound treatment.
% is scaled to controls: 0 for no effect and ±100 for the full control effect; potency is read from the fitted curve at half-maximal effect.

Row | SMILES | cytotoxicity | Potency
1 | CCOCCC(=O)OCC | -2.98% (inactive) | 
2 | Cc1ccc2c(c1)CCCN2 | 2.75% (inactive) | 
3 | CCN(CC)CCOc1ccccc1C(=O)CCc1ccccc1 | 1.58% [at 35.3 µM] (inactive) | 
4 | O=[N+]([O-])C1(Br)COCOC1 |  | 54.9 µM (active)
5 | C=C(C)C(=O)OCCC(F)(F)C(F)(F)C(F)(F)C(F)(F)C(F)(F)C(F)(F)F | -13.3% (inactive) | 
6 | Cc1c[nH]c2ccccc12 | 0.273% [at 35.3 µM] (inactive) | 
7 | CCC(=O)OCc1ccc(OC)cc1 | -8.54% (inactive) | 
8 | C/C(C=O)=C\c1ccccc1 | 1.37% (inactive) | 
9 | COc1cc(NC(C)CCCN)c2ncccc2c1 (stereo not given) | 11.5% [at 35.3 µM] (inactive) | 
10 | CC(=O)Oc1cccc(O)c1 | -2.61% [at 35.3 µM] (inactive) | 
11 | CC/C=C\C/C=C\C/C=C\CCCCCCCC(=O)OCC | 0.446% (inactive) | 
12 | ClC1=C(Cl)C1(Cl)Cl | 2.44% (inactive) | 
13 | CCO[Si](C)(CCCOCC1CO1)OCC (stereo not given) | -5.42% (inactive) | 
14 | CC(=O)OCC1=C(C(=O)O)N2C(=O)[C@@H](NC(=O)CSc3ccncc3)[C@H]2SC1 | -25.4% [at 35.3 µM] (inactive) | 
15 | O=C(O)CNC(=O)c1ccccc1I | -2.47% [at 35.3 µM] (inactive) | 
16 | CCOC(=O)c1ccc(NC(=O)CN2CCCCC2)cc1 | 2.6% [at 35.3 µM] (inactive) | 
17 | CCCCCCC(O)CCCCCCCCCCC(=O)OC (stereo not given) | -15.9% (inactive) | 
18 | CC(C)(C)CCCCCCOC(=O)c1ccccc1C(=O)OCCCCCCC(C)(C)C | -7.96% (inactive) | 
19 | COc1ccc(-c2cc(C(F)F)nn2-c2ccc(S(N)(=O)=O)cc2)cc1F | 9.33% [at 35.3 µM] (inactive) | 
20 | O=S(=O)(O)CO | 14.3% (inactive) | 

Row | SMILES | cytotoxicity | Potency
21 | CCCCCCCCCCCCCOC(=O)CCSCCC(=O)OCCCCCCCCCCCCC | -0.358% [at 15.8 µM] (inactive) | 
22 | C[C@@H]1C[C@H]2[C@@H]3CCC4=CC(=O)C=C[C@]4(C)[C@@]3(F)[C@@H](O)C[C@]2(C)[C@@]1(O)C(=O)COP(=O)(O)O | -2.74% (inactive) | 
23 | CN1C(CSCC(F)(F)F)Nc2cc(Cl)c(S(N)(=O)=O)cc2S1(=O)=O (stereo not given) | -13.1% [at 35.3 µM] (inactive) | 
24 | CCCCCCCC/C=C/C(=O)O | -13.2% [at 35.3 µM] (inactive) | 
25 | Nc1ccc(S(=O)(=O)NCc2ccccc2)cc1 | 8.65% [at 35.3 µM] (inactive) | 
26 | COc1ccc(-c2cc(=S)ss2)cc1 | 6.06% [at 35.3 µM] (inactive) | 
27 | CC(=O)C(=O)CC(C)C | 0.902% (inactive) | 
28 | O=C(O)CCC(=O)c1ccc(-c2ccccc2)cc1 | 4.31% [at 35.3 µM] (inactive) | 
29 | CCN(CC)C(=O)N1CCN(C)CC1 | 22.1% [at 35.3 µM] (inactive) | 
30 | COC(C)(C)OC | -1.45% (inactive) | 
31 | CN=C(N)NC(=O)Nc1c(C)cccc1C | -4.71% [at 35.3 µM] (inactive) | 
32 | COc1ccc(C2C(=O)c3ccccc3C2=O)cc1 | -3.04% [at 35.3 µM] (inactive) | 
33 | Cc1cn([C@H]2C[C@H](F)[C@@H](CO)O2)c(=O)[nH]c1=O | 19.1% [at 35.3 µM] (inactive) | 
34 | CC(=O)OCCC(C)CC(C)(C)C (stereo not given) | -5.76% (inactive) | 
35 | Cc1c(C2(c3cc(Br)c(O)c(Br)c3C)OS(=O)(=O)c3ccccc32)cc(Br)c(O)c1Br | -31.8% (inactive) | 
36 | CC[C@@H](CO)NCCN[C@@H](CC)CO | 0.533% [at 35.3 µM] (inactive) | 
37 | CC(C)CC(O)CC(C)C | 1.76% (inactive) | 
38 | Nc1cccc2c(N)cccc12 | -10.7% (inactive) | 
39 | CCN(CC)C(=O)/C(C#N)=C/c1cc(O)c(O)c([N+](=O)[O-])c1 | -0.243% [at 35.3 µM] (inactive) | 
40 | CN1CCCN(C(c2ccccc2)c2ccc(Cl)cc2)CC1 (stereo not given) |  | 23.9 µM (active)
